Measurements taken from the supplement of paper PMC6288085.
Where a name gives a salt, the structure may show the parent alone. ± gives the uncertainty stated by the source.

These compounds were tested on Caenorhabditis elegans N2 (assay: food intake (mean delta OD600 / animal over 72 h) with 50 uM loxapine co-treatment (OD600 units per animal); higher = more food eaten (less suppression of loxapine-induced hyperphagia)). Details: first compound 33 µM, loxapine concentration 50 µM.
Protocol: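 C. elegans N2 adults (FUDR-sterilised, day 1) in 96-well plates fed gamma-irradiated bacteria. Each library drug (MedChemExpress FDA-approved library) at 33 uM was combined with loxapine at 50 uM. Food intake was measured as bacterial clearance: the change in OD600 from day 1 to 72 h, normalised per animal (mean over 14-21 wells of about 10-12 worms). Drugs flagged for bacterial lysis or sickness were excluded by the authors.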
`CN(C)c1cc(NC(=O)CNC(C)(C)C)c(O)c2c1C[C@H]1C[C@H]3[C@H](N(C)C)C(O)=C(C(N)=O)C(=O)[C@@]3(O)C(O)=C1C2=O` [tigecycline] + CN1CCN(C2=Nc3ccccc3Oc3ccc(Cl)cc32)CC1 [loxapine] showed a food intake of 0.0234 ± 0.0019. `COc1ccc(C(=O)NCc2ccc(OCCN(C)C)cc2)cc1OC` [itopride (hydrochloride)] + CN1CCN(C2=Nc3ccccc3Oc3ccc(Cl)cc32)CC1 [loxapine] gave a food intake of 0.0294 ± 0.033. Work on `C#Cc1cccc(Nc2ncnc3cc(OCCOC)c(OCCOC)cc23)c1` [Erlotinib] + CN1CCN(C2=Nc3ccccc3Oc3ccc(Cl)cc32)CC1 [loxapine] yielded a food intake of 0.0212 ± 0.0034. `Cc1cc(C)cc(OCC2CNC(=O)O2)c1` (stereo not given) [metaxalone] + CN1CCN(C2=Nc3ccccc3Oc3ccc(Cl)cc32)CC1 [loxapine] gave a food intake of 0.0236 ± 0.003. `NC12CC3CC(CC(C3)C1)C2` [amantadine (hydrochloride)] + CN1CCN(C2=Nc3ccccc3Oc3ccc(Cl)cc32)CC1 [loxapine] was tested, and the food intake was 0.0253 ± 0.003. Compound `Nc1nc(/C(=C/CC(=O)O)C(=O)N[C@@H]2C(=O)N3C(C(=O)O)=CCS[C@H]23)cs1` [ceftibuten (dihydrate)] + CN1CCN(C2=Nc3ccccc3Oc3ccc(Cl)cc32)CC1 [loxapine] has a food intake of 0.0192 ± 0.0055. In the case of `CN1CCC[C@H]1c1cccnc1` [L-nicotine] + CN1CCN(C2=Nc3ccccc3Oc3ccc(Cl)cc32)CC1 [loxapine], the food intake is reported as 0.0212 ± 0.0058. In the case of `CC(=O)C1C(=O)C=C(C)OC1=O` (stereo not given) [dehydroacetic acid] + CN1CCN(C2=Nc3ccccc3Oc3ccc(Cl)cc32)CC1 [loxapine], the food intake is reported as 0.0214 ± 0.0043. Work on `CC(C)(Oc1ccc(CCNC(=O)c2ccc(Cl)cc2)cc1)C(=O)O` [bezafibrate] + CN1CCN(C2=Nc3ccccc3Oc3ccc(Cl)cc32)CC1 [loxapine] yielded a food intake of 0.0212 ± 0.0034. For `Cc1cccc(-c2nn3c(c2-c2ccnc4ccc(C(N)=O)cc24)CCC3)n1` + CN1CCN(C2=Nc3ccccc3Oc3ccc(Cl)cc32)CC1 [loxapine], the food intake was 0.0252 ± 0.0052. `COc1ccc2[nH]c([S@@+]([O-])Cc3ncc(C)c(OC)c3C)nc2c1` [Esomeprazole (magnesium trihydrate)] + CN1CCN(C2=Nc3ccccc3Oc3ccc(Cl)cc32)CC1 [loxapine] showed a food intake of 0.0226 ± 0.0041. Compound `C[C@H]1c2cccc(O)c2C(=O)C2=C(O)[C@]3(O)C(=O)C(C(N)=O)=C(O)[C@@H](N(C)C)[C@@H]3[C@@H](O)[C@@H]21` [doxycycline] + CN1CCN(C2=Nc3ccccc3Oc3ccc(Cl)cc32)CC1 [loxapine] has a food intake of 0.0161 ± 0.0037. With `Nc1ccc(O)c(C(=O)O)c1` [5-Aminosalicylic acid] + CN1CCN(C2=Nc3ccccc3Oc3ccc(Cl)cc32)CC1 [loxapine] the food intake was 0.0212 ± 0.0048. `C#C[C@]1(O)CC[C@H]2[C@@H]3CCc4cc(OC)ccc4[C@H]3CC[C@@]21C` [mestranol] + CN1CCN(C2=Nc3ccccc3Oc3ccc(Cl)cc32)CC1 [loxapine] was tested, and the food intake was 0.0204 ± 0.0018. With `COC(=O)/C=C/C(=O)OC` [dimethyl fumarate] + CN1CCN(C2=Nc3ccccc3Oc3ccc(Cl)cc32)CC1 [loxapine] the food intake was 0.0218 ± 0.0043. `Nc1ccc(S(=O)(=O)c2ccc(N)cc2)cc1` [dapsone] + CN1CCN(C2=Nc3ccccc3Oc3ccc(Cl)cc32)CC1 [loxapine] showed a food intake of 0.0216 ± 0.006. `CN1CC(=O)N2[C@H](c3ccc4c(c3)OCO4)c3[nH]c4ccccc4c3C[C@@H]2C1=O` [tadalafil] + CN1CCN(C2=Nc3ccccc3Oc3ccc(Cl)cc32)CC1 [loxapine] showed a food intake of 0.0236 ± 0.0034. For `FC(F)(F)C(Cl)Br` (stereo not given) [halothane] + CN1CCN(C2=Nc3ccccc3Oc3ccc(Cl)cc32)CC1 [loxapine], the food intake was 0.0227 ± 0.0031. For `CCOc1ccc(NC(C)=O)cc1` [phenacetin] + CN1CCN(C2=Nc3ccccc3Oc3ccc(Cl)cc32)CC1 [loxapine], the food intake was 0.0226 ± 0.0036. `CC(C)NCC(O)COc1ccc(CCOCC2CC2)cc1` (stereo not given) [betaxolol (hydrochloride)] + CN1CCN(C2=Nc3ccccc3Oc3ccc(Cl)cc32)CC1 [loxapine] showed a food intake of 0.025 ± 0.003. Compound `O=c1[nH]c(=O)n([C@H]2C[C@H](O)[C@@H](CO)O2)cc1I` [idoxuridine] + CN1CCN(C2=Nc3ccccc3Oc3ccc(Cl)cc32)CC1 [loxapine] has a food intake of 0.0176 ± 0.0026. With `CO/N=C(\C(=O)N[C@@H]1C(=O)N2C(C(=O)O)=C(CSc3nc(=O)c(O)nn3C)CS[C@H]12)c1csc(N)n1` [ceftriaxone (sodium salt)] + CN1CCN(C2=Nc3ccccc3Oc3ccc(Cl)cc32)CC1 [loxapine] the food intake was 0.0251 ± 0.0082. With `COC(=O)Nc1nc2cc([S+]([O-])c3ccccc3)ccc2[nH]1` (stereo not given) [oxfendazole] + CN1CCN(C2=Nc3ccccc3Oc3ccc(Cl)cc32)CC1 [loxapine] the food intake was 0.0214 ± 0.0037. For `O=C(C1CCCCC1)N1CC(=O)N2CCc3ccccc3C2C1` (stereo not given) [praziquantel] + CN1CCN(C2=Nc3ccccc3Oc3ccc(Cl)cc32)CC1 [loxapine], the food intake was 0.0224 ± 0.0023. `Cc1cc(C)c2c(c1)[C@@H](N(Cc1cc(C(F)(F)F)cc(C(F)(F)F)c1)c1nnn(C)n1)CCCN2C[C@H]1CC[C@H](C(=O)O)CC1` [Evacetrapib] + CN1CCN(C2=Nc3ccccc3Oc3ccc(Cl)cc32)CC1 [loxapine] was tested, and the food intake was 0.0229 ± 0.0033. Work on `C[N+]1(C)CCC(=C(c2ccccc2)c2ccccc2)CC1` [diphenmanil (methylsulfate)] + CN1CCN(C2=Nc3ccccc3Oc3ccc(Cl)cc32)CC1 [loxapine] yielded a food intake of 0.0235 ± 0.0021. `NC(=O)c1cnccn1` [pyrazinamide] + CN1CCN(C2=Nc3ccccc3Oc3ccc(Cl)cc32)CC1 [loxapine] gave a food intake of 0.0222 ± 0.0034. Work on `CCCCNc1ccc(C(=O)OCCN(C)C)cc1` [tetracaine (hydrochloride)] + CN1CCN(C2=Nc3ccccc3Oc3ccc(Cl)cc32)CC1 [loxapine] yielded a food intake of 0.0236 ± 0.0037. In the case of `Cc1ccc(C)c(OCCCC(C)(C)C(=O)O)c1` [Gemfibrozil] + CN1CCN(C2=Nc3ccccc3Oc3ccc(Cl)cc32)CC1 [loxapine], the food intake is reported as 0.0247 ± 0.0069. `Nc1nnc(-c2cccc(Cl)c2Cl)c(N)n1` [lamotrigine] + CN1CCN(C2=Nc3ccccc3Oc3ccc(Cl)cc32)CC1 [loxapine] was tested, and the food intake was 0.0237 ± 0.008. In the case of `Cc1cccc(C)c1OCC(=O)N[C@@H](Cc1ccccc1)[C@@H](O)C[C@H](Cc1ccccc1)NC(=O)[C@H](C(C)C)N1CCCNC1=O` [lopinavir] + CN1CCN(C2=Nc3ccccc3Oc3ccc(Cl)cc32)CC1 [loxapine], the food intake is reported as 0.0209 ± 0.0084. For `N[C@@H]1CCCCN(c2c(F)cc3c(=O)c(C(=O)O)cn(C4CC4)c3c2Cl)C1` [besifloxacin (hydrochloride)] + CN1CCN(C2=Nc3ccccc3Oc3ccc(Cl)cc32)CC1 [loxapine], the food intake was 0.0227 ± 0.0056. Compound `O=C(O)C1=C(CSc2nnnn2CS(=O)(=O)O)CS[C@@H]2[C@H](NC(=O)[C@H](O)c3ccccc3)C(=O)N12` [cefonicid (sodium)] + CN1CCN(C2=Nc3ccccc3Oc3ccc(Cl)cc32)CC1 [loxapine] has a food intake of 0.0217 ± 0.018. Work on `CN1C(C(=O)Nc2ccccn2)=C(O)c2ccccc2S1(=O)=O` [piroxicam] + CN1CCN(C2=Nc3ccccc3Oc3ccc(Cl)cc32)CC1 [loxapine] yielded a food intake of 0.0225 ± 0.0032. For `CCOC(=O)/C=C(C)/C=C/C=C(C)/C=C/c1c(C)cc(OC)c(C)c1C` [etretinate] + CN1CCN(C2=Nc3ccccc3Oc3ccc(Cl)cc32)CC1 [loxapine], the food intake was 0.0213 ± 0.0039. `CC1(C)[C@H](C(=O)O)N2C(=O)C[C@H]2S1(=O)=O` [sulbactam] + CN1CCN(C2=Nc3ccccc3Oc3ccc(Cl)cc32)CC1 [loxapine] showed a food intake of 0.0225 ± 0.0027. In the case of `Cc1[nH]c(=O)c(C#N)cc1-c1ccncc1` [milrinone] + CN1CCN(C2=Nc3ccccc3Oc3ccc(Cl)cc32)CC1 [loxapine], the food intake is reported as 0.0238 ± 0.0035. `C=CC[N+]1([C@H]2C[C@H]3[C@@H]4CC[C@H]5C[C@H](O)[C@@H](N6CCOCC6)C[C@]5(C)[C@H]4CC[C@]3(C)[C@H]2OC(C)=O)CCCC1` [rocuronium (bromide)] + CN1CCN(C2=Nc3ccccc3Oc3ccc(Cl)cc32)CC1 [loxapine] was tested, and the food intake was 0.0231 ± 0.0029. `O=NN(CCCl)C(=O)NC1CCCCC1` [Lomustine] + CN1CCN(C2=Nc3ccccc3Oc3ccc(Cl)cc32)CC1 [loxapine] was tested, and the food intake was 0.0248 ± 0.0039. For `O=c1[nH]c(=O)n([C@H]2C[C@H](O)[C@@H](CO)O2)cc1C(F)(F)F` [trifluorothymidine] + CN1CCN(C2=Nc3ccccc3Oc3ccc(Cl)cc32)CC1 [loxapine], the food intake was 0.0216 ± 0.0028.
